Test results: PubChem BioAssay (NCI)
Compounds without any hit were thinned out: in the full panel of roughly 79,000, 15% have a hit. Activity calls are given as the source filed them. Cut-off read from the data, not from the text of the source: active = growth inhibition above about 70%; inactive = the rest.

Legend:
[1] = NCI Yeast Anticancer Drug Screen. Data for the wt1 strain (AID 149);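 note: 0% = growth of vehicle-treated wt1 cultures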; conditions: S. cerevisiae wt1 strain (SPY 50644) growth inhibition, hits give high values
Outline: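 Growth inhibition read against vehicle controls after compound exposure of the wt1 yeast strain.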

[2] = NCI Yeast Anticancer Drug Screen. Data for the rad50EPP+ strain (AID 151);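 note: 0% = growth of vehicle-treated control cultures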; conditions: S. cerevisiae rad50 mutant strain, hits give high values
Outline: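 Genetically defined yeast (rad50EPP+, DNA damage repair alteration) is grown with compound, and inhibition of growth is expressed relative to vehicle-treated controls.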

[3] = NCI Yeast Anticancer Drug Screen. Data for the mgt1 strain (AID 153); conditions: S. cerevisiae mgt1 mutant growth inhibition, hits give high values
Outline: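 In the mgt1 strain, test compounds were added and growth inhibition was determined relative to vehicle-treated controls.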

[4] = NCI Yeast Anticancer Drug Screen. Data for the rad50 strain (AID 155);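 note: 0% = growth of vehicle-only cultures of the same strain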; conditions: S. cerevisiae rad50 strain growth inhibition, hits give high values
Outline: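 Readout: growth inhibition relative to vehicle-treated cultures. Compound exposure was carried out in a genetically defined yeast strain deficient in DNA damage repair.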

[5] = NCI Yeast Anticancer Drug Screen. Data for the mec2-1 strain (AID 157); conditions: S. cerevisiae mec2-1 strain, hits give high values
Outline: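 Each compound was tested on mec2-1 yeast, a strain altered in DNA damage repair or cell cycle control. Growth inhibition is reported relative to vehicle.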

[6] = NCI Yeast Anticancer Drug Screen. Data for the rad14 strain (AID 159);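 note: 0% = growth of vehicle-treated control cultures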; conditions: S. cerevisiae rad14 strain growth inhibition, hits give high values
Outline: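 Growth inhibition vs vehicle controls; genetically altered yeast strain (DNA damage repair defect) treated with test compounds.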

[7] = NCI Yeast Anticancer Drug Screen. Data for the sgs1 mgt1 strain (AID 161);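 note: 0% = growth of cultures given vehicle only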; conditions: S. cerevisiae sgs1 mgt1 strain, hits give high values
Outline: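 Mutant yeast exposed to compound; growth scored against vehicle-only wells.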

[8] = NCI Yeast Anticancer Drug Screen. Data for the CLN2oe strain (AID 163);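 note: 0% = growth of vehicle-only control cultures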; conditions: S. cerevisiae CLN2oe strain, hits give high values
Outline: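 First, the altered yeast strain was treated with each compound; second, its growth was measured; finally, inhibition was derived by comparison with vehicle controls.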

[9] = NCI Yeast Anticancer Drug Screen. Data for the cln2 rad14 strain (AID 165);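 note: 0% = growth equal to vehicle treated cultures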; conditions: S. cerevisiae cln2 rad14 strain, hits give high values
Outline: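 Test compounds were added to cln2 rad14 yeast cultures; inhibition of growth was then determined by comparison with vehicle treatment.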

[10] = NCI Yeast Anticancer Drug Screen. Data for the bub3 strain (AID 167); conditions: S. cerevisiae bub3 mutant strain, hits give high values
Outline: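 Readout: yeast growth inhibition, expressed relative to vehicle-only wells. The test organism is a mutant strain from a panel with lesions in DNA repair or checkpoint genes.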

[11] = NCI Yeast Anticancer Drug Screen. Data for the wt2 strain (AID 169);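 note: 0% = growth of vehicle-treated yeast cultures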; conditions: S. cerevisiae wt2 strain growth inhibition, hits give high values
Outline: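 The panel's yeast strains carry defined changes in DNA repair or cell cycle genes. Each strain is grown with compound, and growth loss is scored relative to vehicle.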

[12] = NCI Yeast Anticancer Drug Screen. Data for the mlh1 strain (AID 171);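 note: 0% = growth of vehicle-treated control cultures of the same strain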; conditions: S. cerevisiae mlh1 strain growth inhibition, hits give high values
Outline: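 Inhibition values reflect reduced yeast growth in the presence of compound, referenced to vehicle controls, using a strain chosen for its alteration in DNA repair or cell cycle control.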

[13] = NCI Yeast Anticancer Drug Screen. Data for the sgs1 strain (AID 173);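 note: 0% = growth of vehicle-only control cultures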; conditions: S. cerevisiae sgs1 mutant, hits give high values
Outline: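 Vehicle-treated cultures served as reference for growth inhibition of a yeast strain altered in DNA damage repair or cell cycle control after compound exposure.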

[14] = NCI Yeast Anticancer Drug Screen. Data for the mlh1 rad18 strain (AID 175); conditions: S. cerevisiae mlh1 rad18 strain growth inhibition, hits give high values
Outline: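 Inhibition values reflect reduced growth of mutant yeast versus vehicle-treated controls following compound exposure; the mutations affect DNA damage repair.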

[15] = NCI Yeast Anticancer Drug Screen. Data for the rad18 strain (AID 177); conditions: S. cerevisiae rad18 mutant growth inhibition, hits give high values
Outline: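 Steps: expose repair-mutant yeast to compound; measure growth; express as inhibition relative to vehicle control.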

[16] = NCI Yeast Anticancer Drug Screen. Data for the rad52 strain (AID 147);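 note: 0% = growth of vehicle-treated control cultures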; conditions: S. cerevisiae rad52 mutant growth inhibition, hits give high values
Outline: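 Inhibition of yeast growth, referenced to vehicle controls, was the measured output for a strain with defective DNA damage repair.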

[17] = at 5.0 µM (retest, dose inferred, filed as 0.5)
[18] = at 50.0 µM (retest, dose inferred, filed as 5.0)

Measured: growth inhibition

O=C(Nn1c(-c2ccccc2)nc2ccccc2c1=O)c1ccc(Cl)cc1
active: [1]; at 100.0 µM 96% | [3]; at 100.0 µM 94% | [4]; at 33.0 µM 70% | [4]; at 100.0 µM 95% | [5]; at 100.0 µM 93% | [6]; at 33.0 µM 76% | [6]; at 100.0 µM 91% | [8]; at 100.0 µM 94% | [10]; at 11.0 µM 72% | [10]; at 33.0 µM 93% | [10]; at 100.0 µM 95% | [11]; at 100.0 µM 95% | [12]; at 100.0 µM 95% | [13]; at 33.0 µM 78% | [13]; at 100.0 µM 96% | [14]; at 50.0 µM 71.9% | [15]; at 33.0 µM 70% | [15]; at 100.0 µM 95%
inactive: [1]; at 1.2 µM 23% | [1]; at 3.7 µM 15% | [1]; at 11.0 µM 17% | [1]; at 33.0 µM 54% | [2]; at 1.2 µM -1% | [2]; at 3.7 µM -11% | [2]; at 11.0 µM -2% | [2]; at 33.0 µM 16% | [2]; at 100.0 µM 27% | [3]; at 1.2 µM -4% | [3]; at 3.7 µM -19% | [3]; at 11.0 µM -17% | [3]; at 33.0 µM 50% | [4]; at 1.2 µM 26% | [4]; at 3.7 µM 9% | [4]; [17] -24% | [4]; at 11.0 µM 31% | [4]; [18] 68% | [4]; at 50.0 µM 66.5% | [5]; at 1.2 µM -15% | [5]; at 3.7 µM -24% | [5]; [17] -3% | [5]; at 11.0 µM -1% | [5]; at 33.0 µM 28% | [5]; [18] 9% | [5]; at 50.0 µM 36.4% | [6]; at 1.2 µM -11% | [6]; at 3.7 µM -5% | [6]; at 11.0 µM -15% | [7]; [17] 0% | [7]; [18] 24% | [7]; at 50.0 µM 56.5% | [8]; at 1.2 µM 12% | [8]; at 3.7 µM -8% | [8]; at 11.0 µM -23% | [8]; at 33.0 µM 12% | [9]; [17] -20% | [9]; [18] 16% | [9]; at 50.0 µM 49.5% | [10]; at 1.2 µM 43% | [10]; at 3.7 µM 52% | [10]; [17] -19% | [10]; [18] 68% | [10]; at 50.0 µM 68.7% | [11]; at 1.2 µM 5% | [11]; at 3.7 µM 6% | [11]; at 11.0 µM 5% | [11]; at 33.0 µM 51% | [12]; at 1.2 µM 5% | [12]; at 3.7 µM 1% | [12]; at 11.0 µM 26% | [12]; at 33.0 µM 69% | [13]; at 1.2 µM 23% | [13]; at 3.7 µM 19% | [13]; at 11.0 µM 33% | [14]; [17] -46% | [14]; [18] 68% | [15]; at 1.2 µM -2% | [15]; at 3.7 µM -2% | [15]; at 11.0 µM 13%

CN(C)/N=N/c1nc[nH]c1C(N)=O
active: [16]; at 100.0 µM 95% | [1]; at 100.0 µM 88% | [4]; at 100.0 µM 97% | [5]; at 100.0 µM 98% | [10]; at 100.0 µM 96% | [11]; at 100.0 µM 98% | [12]; at 100.0 µM 97% | [13]; at 100.0 µM 98% | [15]; at 100.0 µM 98%
inactive: [16]; at 1.2 µM -2% | [16]; at 3.7 µM 1% | [16]; at 11.0 µM 8% | [16]; at 33.0 µM 31% | [1]; at 1.2 µM 0% | [1]; at 3.7 µM -1% | [1]; at 11.0 µM -3% | [1]; at 33.0 µM -1% | [2]; at 1.2 µM -3% | [2]; at 3.7 µM -2% | [2]; at 11.0 µM 0% | [2]; at 33.0 µM 8% | [2]; at 100.0 µM 32% | [4]; at 1.2 µM -2% | [4]; at 3.7 µM 0% | [4]; at 11.0 µM 7% | [4]; at 33.0 µM 20% | [5]; at 1.2 µM 0% | [5]; at 3.7 µM 0% | [5]; at 11.0 µM 1% | [5]; at 33.0 µM 5% | [10]; at 1.2 µM 2% | [10]; at 3.7 µM 1% | [10]; at 11.0 µM -2% | [10]; at 33.0 µM 46% | [11]; at 1.2 µM -5% | [11]; at 3.7 µM -1% | [11]; at 11.0 µM -2% | [11]; at 33.0 µM -2% | [12]; at 1.2 µM -2% | [12]; at 3.7 µM -2% | [12]; at 11.0 µM 0% | [12]; at 33.0 µM 0% | [13]; at 1.2 µM -1% | [13]; at 3.7 µM -2% | [13]; at 11.0 µM 1% | [13]; at 33.0 µM 6% | [15]; at 1.2 µM -3% | [15]; at 3.7 µM 0% | [15]; at 11.0 µM 8% | [15]; at 33.0 µM 42%

O=C1OC(/C=C/c2ccccc2)Sc2ccccc21 (stereo unspecified)
inactive: [1]; at 1.2 µM -3% | [1]; at 3.7 µM 0% | [1]; at 11.0 µM 1% | [1]; at 33.0 µM 2% | [1]; at 100.0 µM 8% | [2]; at 1.2 µM 5% | [2]; at 3.7 µM 5% | [2]; at 11.0 µM 13% | [2]; at 33.0 µM 18% | [2]; at 100.0 µM 23% | [3]; at 1.2 µM -1% | [3]; at 3.7 µM 2% | [3]; at 11.0 µM 4% | [3]; at 33.0 µM 10% | [3]; at 100.0 µM 44% | [4]; at 1.2 µM 3% | [4]; at 3.7 µM 4% | [4]; [17] -16% | [4]; at 11.0 µM 10% | [4]; at 33.0 µM 14% | [4]; [18] 1% | [4]; at 50.0 µM -0.5% | [4]; at 100.0 µM 27% | [5]; at 1.2 µM -3% | [5]; at 3.7 µM -3% | [5]; [17] 10% | [5]; at 11.0 µM 0% | [5]; at 33.0 µM 10% | [5]; [18] 8% | [5]; at 50.0 µM 29.8% | [5]; at 100.0 µM 24% | [6]; at 1.2 µM 1% | [6]; at 3.7 µM 0% | [6]; at 11.0 µM 4% | [6]; at 33.0 µM 12% | [6]; at 100.0 µM 23% | [7]; [17] 3% | [7]; [18] 7% | [7]; at 50.0 µM 30.9% | [8]; at 1.2 µM 0% | [8]; at 3.7 µM 2% | [8]; at 11.0 µM -1% | [8]; at 33.0 µM 3% | [8]; at 100.0 µM 17% | [9]; [17] -34% | [9]; [18] -47% | [9]; at 50.0 µM -26.9% | [10]; at 1.2 µM 5% | [10]; at 3.7 µM 11% | [10]; [17] 7% | [10]; at 11.0 µM 33% | [10]; at 33.0 µM 46% | [10]; [18] 50% | [10]; at 100.0 µM 62% | [11]; at 1.2 µM -2% | [11]; at 3.7 µM -8% | [11]; at 11.0 µM -2% | [11]; at 33.0 µM 1% | [11]; at 100.0 µM 10% | [12]; at 1.2 µM 1% | [12]; at 3.7 µM 3% | [12]; at 11.0 µM 7% | [12]; at 33.0 µM 12% | [12]; at 100.0 µM 26% | [13]; at 1.2 µM 0% | [13]; at 3.7 µM 2% | [13]; at 11.0 µM 6% | [13]; at 33.0 µM 12% | [13]; at 100.0 µM 25% | [14]; [17] 11% | [14]; [18] 27% | [14]; at 50.0 µM 32.9% | [15]; at 1.2 µM 1% | [15]; at 3.7 µM 4% | [15]; at 11.0 µM 7% | [15]; at 33.0 µM 19% | [15]; at 100.0 µM 43%
active: [10]; at 50.0 µM 89.3%
